Measured values reported in publication PMC8384837, “Expanding the binding specificity for RNA recognition by a PUF domain”.
Changes are numbered by the printed parent chain.

Key:
Experiment in all cases: yeast three-hybrid, YBZ-1, SC-Leu-His + 0.5 mM 3-AT, 4 days
Conditions in all cases: tags: N-Gal4 AD-HA kept; label: inside an RPR1-promoter hybrid RNA with tandem MS2 sites; ssRNA
PUM1 PUF domain R8-RKK = PUM1 PUF domain R8-RKK (Homo sapiens, UniProt Q14671 828-1176, N1122R;Y1123K;Q1126K)
Summary of the method: (§1)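 Repeat regions from input (SC-Leu) and selection (SC-Leu-His + 0.5 mM 3-AT) plates were PCR-amplified and Illumina-sequenced after four days of growth. The cells were strain YBZ-1 with a LexA–MS2 coat fusion and a HIS3 reporter, co-expressing Pumilio-1 PUF domain libraries and matching RNA elements from a centromeric plasmid. The interaction score is the log change in variant frequency from input to selection, taken in log2 with a pseudocount of 1 for absent variants.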

PUM1 PUF domain R8-LYK = PUM1 PUF domain R8-LYK (Homo sapiens, UniProt Q14671 828-1176, N1122L;Q1126K)
Summary of the method: as §1

PUM1 PUF domain R7-RQL = PUM1 PUF domain R7-RQL (Homo sapiens, UniProt Q14671 828-1176, S1079R;N1080Q;E1083L)
Summary of the method: as §1

PUM1 PUF domain R7-TVA = PUM1 PUF domain R7-TVA (Homo sapiens, UniProt Q14671 828-1176, S1079T;N1080V;E1083A)
Summary of the method: as §1

PUM1 PUF domain R1-YWR = PUM1 PUF domain R1-YWR (Homo sapiens, UniProt Q14671 828-1176, S863Y;R864W;Q867R)
Summary of the method: as §1

PUM1 PUF domain R1-RGI = PUM1 PUF domain R1-RGI (Homo sapiens, UniProt Q14671 828-1176, S863R;R864G;Q867I)
Summary of the method: as §1

PUM1 PUF domain R2-CFP = PUM1 PUF domain R2-CFP (Homo sapiens, UniProt Q14671 828-1176, N899C;Y900F;Q903P)
Summary of the method: as §1

PUM1 PUF domain R4-PWN = PUM1 PUF domain R4-PWN (Homo sapiens, UniProt Q14671 828-1176, N971P;H972W;Q975N)
Summary of the method: as §1

PUM1 PUF domain R5-LWA = PUM1 PUF domain R5-LWA (Homo sapiens, UniProt Q14671 828-1176, C1007L;R1008W;Q1011A)
Summary of the method: as §1

PUM1 PUF domain R4-DFT = PUM1 PUF domain R4-DFT (Homo sapiens, UniProt Q14671 828-1176, N971D;H972F;Q975T)
Summary of the method: as §1

PUM1 PUF domain R5-RRP = PUM1 PUF domain R5-RRP (Homo sapiens, UniProt Q14671 828-1176, C1007R;Q1011P)
Summary of the method: as §1

PUM1 PUF domain R6-VWA = molecular target: T1, PUM1 PUF domain R6-VWA (Homo sapiens, UniProt Q14671 828-1176, N1043V;Y1044W;Q1047A)
T1 sequence: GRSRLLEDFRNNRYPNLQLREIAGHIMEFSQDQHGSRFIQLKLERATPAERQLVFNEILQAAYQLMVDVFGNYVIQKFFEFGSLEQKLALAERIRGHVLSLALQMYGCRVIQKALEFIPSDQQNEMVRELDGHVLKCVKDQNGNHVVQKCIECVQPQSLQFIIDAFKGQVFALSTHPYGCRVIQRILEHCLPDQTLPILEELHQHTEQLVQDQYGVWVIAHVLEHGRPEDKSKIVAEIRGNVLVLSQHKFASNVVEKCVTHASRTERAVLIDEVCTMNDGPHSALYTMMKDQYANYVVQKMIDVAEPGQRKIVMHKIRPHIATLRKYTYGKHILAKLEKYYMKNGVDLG
Summary of the method: as §1

PUM1 PUF domain R5-GWS = PUM1 PUF domain R5-GWS (Homo sapiens, UniProt Q14671 828-1176, C1007G;R1008W;Q1011S)
Summary of the method: as §1

PUM1 PUF domain R6-VFS = molecular target: T2, PUM1 PUF domain R6-VFS (Homo sapiens, UniProt Q14671 828-1176, N1043V;Y1044F;Q1047S)
T2 sequence: T1 sequence with W217F, A220S
Summary of the method: as §1

Chain of PUM1 PUF domain R5-LWA (Q14671 828-1176 C1007L/R1008W/Q1011A): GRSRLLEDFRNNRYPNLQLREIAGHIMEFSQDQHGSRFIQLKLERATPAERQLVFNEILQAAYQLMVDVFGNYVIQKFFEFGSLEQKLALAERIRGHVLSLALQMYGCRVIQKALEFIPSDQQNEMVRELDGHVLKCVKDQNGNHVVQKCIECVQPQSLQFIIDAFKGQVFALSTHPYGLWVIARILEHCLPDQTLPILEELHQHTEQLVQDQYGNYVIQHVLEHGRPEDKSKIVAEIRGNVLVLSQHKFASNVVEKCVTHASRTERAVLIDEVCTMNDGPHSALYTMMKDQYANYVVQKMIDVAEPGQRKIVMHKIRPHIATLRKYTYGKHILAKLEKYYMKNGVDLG
Chain of PUM1 PUF domain R5-RRP (Q14671 828-1176 C1007R/Q1011P): as the sequence (Q14671 828-1176 C1007L/R1008W/Q1011A) above, with L180R, W181R, A184P counted along it

With “GGCUAGAACUAGUGGAUCCCCCGGCGCCCGGCGGCUCGAGCCCGGGUAAGCGUAAAUAGUCUGCAUGCCGCCGGGCGCCAUGCCUGCAGGUCGACUCUAGAAAACAUG” the binding signal (PUM1 PUF domain R8-RKK) was 4.27 log2 enrichment (interaction score) and the binding signal (PUM1 PUF domain R8-LYK) was 5.14 log2 enrichment (interaction score).
With “GGCUAGAACUAGUGGAUCCCCCGGCGCCCGGCGGCUCGAGCCCGGGUAAGUUUAAAUAGUCUGCAUGCCGCCGGGCGCCAUGCCUGCAGGUCGACUCUAGAAAACAUG” the binding signal (PUM1 PUF domain R7-RQL) was 3.63 log2 enrichment (interaction score) and the binding signal (PUM1 PUF domain R7-TVA) was 3.46 log2 enrichment (interaction score).
“GGCUAGAACUAGUGGAUCCCCCGGCGCCCGGCGGCUCGAGCCCGGGUAAGUGUAAAUCGUCUGCAUGCCGCCGGGCGCCAUGCCUGCAGGUCGACUCUAGAAAACAUG” was tested, and the binding signal (PUM1 PUF domain R1-YWR) was 4.68 log2 enrichment (interaction score) and the binding signal (PUM1 PUF domain R1-RGI) was 2.06 log2 enrichment (interaction score).
With “GGCUAGAACUAGUGGAUCCCCCGGCGCCCGGCGGCUCGAGCCCGGGUAAGUGUAAAAAGUCUGCAUGCCGCCGGGCGCCAUGCCUGCAGGUCGACUCUAGAAAACAUG” the binding signal (PUM1 PUF domain R2-CFP) was 10.2 log2 enrichment (interaction score).
In the case of “GGCUAGAACUAGUGGAUCCCCCGGCGCCCGGCGGCUCGAGCCCGGGUAAGUGUAAAUAGUCUGCAUGCCGCCGGGCGCCAUGCCUGCAGGUCGACUCUAGAAAACAUG”, the binding signal (PUM1 PUF domain R4-PWN) is reported as 2.08 log2 enrichment (interaction score), the binding signal (PUM1 PUF domain R5-LWA) is reported as 1.66 log2 enrichment (interaction score) and the binding signal (PUM1 PUF domain R4-DFT) is reported as 3.18 log2 enrichment (interaction score). The binding signal (PUM1 PUF domain R5-RRP) was 3.17 log2 enrichment (interaction score), the binding signal (PUM1 PUF domain R6-VWA) was 4.02 log2 enrichment (interaction score) and the binding signal (PUM1 PUF domain R8-RKK) was 4.25 log2 enrichment (interaction score). The binding signal (PUM1 PUF domain R5-GWS) was 4.65 log2 enrichment (interaction score), the binding signal (PUM1 PUF domain R6-VFS) was 2.71 log2 enrichment (interaction score) and the binding signal (PUM1 PUF domain R8-LYK) was 5.28 log2 enrichment (interaction score).
With “GGCUAGAACUAGUGGAUCCCCCGGCGCCCGGCGGCUCGAGCCCGGGUAAGUGUUAAUAGUCUGCAUGCCGCCGGGCGCCAUGCCUGCAGGUCGACUCUAGAAAACAUG” the binding signal (PUM1 PUF domain R5-LWA) was 3.28 log2 enrichment (interaction score) and the binding signal (PUM1 PUF domain R5-RRP) was 4.7 log2 enrichment (interaction score).
“GGCUAGAACUAGUGGAUCCCCCGGCGCCCGGCGGCUCGAGCCCGGGUAAGUGUGAAUAGUCUGCAUGCCGCCGGGCGCCAUGCCUGCAGGUCGACUCUAGAAAACAUG” was tested, and the binding signal (PUM1 PUF domain R5-LWA) was 1.01 log2 enrichment (interaction score) and the binding signal (PUM1 PUF domain R5-RRP) was 1.27 log2 enrichment (interaction score).
